Hit rate of the full screen: of about 310,000 compounds, about 14,000 (4.5%) showed an effect of 50% or more. The effect is printed as a negative number. Shown is part of a subset that was picked to be rich in strong results.
What follows are compounds tested against human ether-à-go-go-related gene (hERG) potassium channel (human, UniProt Q12809) (assay: primary screen, population patch clamp on CHO cells stably expressing hERG; higher = less effect of the substance).
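Also: peak tail current of the secondary pulse compared with the same well before compound.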

Chain of human ether-à-go-go-related gene (hERG) potassium channel (Q12809 whole entry, looked up): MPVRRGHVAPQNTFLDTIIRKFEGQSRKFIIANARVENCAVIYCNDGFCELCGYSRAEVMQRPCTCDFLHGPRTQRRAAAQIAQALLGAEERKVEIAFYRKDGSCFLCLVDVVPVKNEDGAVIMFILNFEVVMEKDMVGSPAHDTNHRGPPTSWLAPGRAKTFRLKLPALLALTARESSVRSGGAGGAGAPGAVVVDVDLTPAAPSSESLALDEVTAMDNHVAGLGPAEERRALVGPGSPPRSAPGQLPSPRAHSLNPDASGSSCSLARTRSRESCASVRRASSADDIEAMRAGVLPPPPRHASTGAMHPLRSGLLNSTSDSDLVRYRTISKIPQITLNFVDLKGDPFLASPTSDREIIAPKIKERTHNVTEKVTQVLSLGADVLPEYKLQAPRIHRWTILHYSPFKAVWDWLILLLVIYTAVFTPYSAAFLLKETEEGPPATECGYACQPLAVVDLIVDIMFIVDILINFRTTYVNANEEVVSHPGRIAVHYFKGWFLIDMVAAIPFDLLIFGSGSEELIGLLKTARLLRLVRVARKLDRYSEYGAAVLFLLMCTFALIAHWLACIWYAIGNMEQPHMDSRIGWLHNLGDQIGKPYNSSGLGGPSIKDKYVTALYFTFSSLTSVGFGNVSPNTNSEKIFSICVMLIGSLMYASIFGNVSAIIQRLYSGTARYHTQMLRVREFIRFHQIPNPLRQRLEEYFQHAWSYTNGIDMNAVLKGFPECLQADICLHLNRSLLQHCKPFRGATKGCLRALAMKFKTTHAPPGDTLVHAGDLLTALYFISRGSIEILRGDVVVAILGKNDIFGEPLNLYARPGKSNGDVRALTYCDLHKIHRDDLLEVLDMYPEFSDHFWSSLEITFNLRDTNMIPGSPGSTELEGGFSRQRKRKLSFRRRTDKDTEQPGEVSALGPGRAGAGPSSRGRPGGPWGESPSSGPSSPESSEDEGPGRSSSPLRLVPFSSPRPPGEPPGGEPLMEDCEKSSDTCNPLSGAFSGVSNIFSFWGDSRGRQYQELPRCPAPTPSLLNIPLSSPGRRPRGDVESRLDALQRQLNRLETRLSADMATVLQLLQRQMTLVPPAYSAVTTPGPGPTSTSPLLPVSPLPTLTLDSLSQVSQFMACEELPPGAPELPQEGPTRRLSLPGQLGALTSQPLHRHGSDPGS

Going from `COc1ccc(C2C(C(=O)O)CCC(=O)N2c2ccc(C)cc2)cc1OC` (stereo not shown) to `CCOC(=O)C1CCCN(C(=O)c2cc(-c3ccc(C)cc3)nc3ccccc23)C1` (stereo not shown), the “hERG current change (%, negative = inhibition) at 10uM” value falls from -10.6% to -37.6%.

First: CC(C)[C@H](NS(=O)(=O)c1ccccc1)C(=O)OCC(=O)Nc1ccccc1Sc1ccccc1
Second: O=C(N/N=C/c1c(O)ccc2ccccc12)Nc1ccccc1
The “hERG current change (%, negative = inhibition) at 10uM” value of the first is lower: 1.98% for the first, 16.3% for the second.

Compared with `C=CCn1c(Sc2nnc(C)s2)nc2c1c(=O)[nH]c(=O)n2C`, `Cn1c(SCCS(=O)(=O)c2ccc(Cl)cc2)nnc1-c1ccccc1` is lower in “hERG current change (%, negative = inhibition) at 10uM” value: 11.2% for the first, -19.3% for the second.

Going from `O=C(NCc1ccccn1)Nc1ccccc1F` to `COc1ccccc1NC(=O)c1cc(-c2ccc(C)o2)nc2ccccc12`, the “hERG current change (%, negative = inhibition) at 10uM” value falls from 13.5% to -60.7%.

Compared with `Cc1cc(NC(=O)CSc2ccc(Cl)cc2)no1`, `Cc1nnc(-c2ccc(Cl)cc2)nc1NCCN(C)C` is lower in “hERG current change (%, negative = inhibition) at 10uM” value: -3.36% for the first, -38.9% for the second.

First: COc1cccc(C(=O)CSc2nc3ccccc3n2CC(=O)N(C(C)C)C(C)C)c1
Second: COc1cccc(C(=O)N(CN2CCCC2=O)c2cccc(Cl)c2)c1
The “hERG current change (%, negative = inhibition) at 10uM” value of the first is higher: -5.36% for the first, -25.4% for the second.

First: CCCCCc1ccc(S(=O)(=O)Nc2cc(C)ccn2)cc1
Second: CCCCCc1ccc(CC(=O)O)cc1
The “hERG current change (%, negative = inhibition) at 10uM” value of the first is lower: 8.41% for the first, 11.4% for the second.

First: CCCCOc1ccc(C)cc1CN(CCO)CCO.Cl
Second: CCCCCOc1ccc(C)cc1CN(CCCl)CCCl.Cl
The “hERG current change (%, negative = inhibition) at 10uM” value of the first is lower: 1.6% for the first, 13.1% for the second.

Compared with `Cc1ccc[n+](CC(=O)Nc2ccc(C)c(C)c2)c1.[Cl-]`, `CCCCCc1ccc(OCCCC[n+]2cccc(C)c2)c(CCCCC)c1.[Cl-]` is lower in “hERG current change (%, negative = inhibition) at 10uM” value: 10.4% for the first, -71.1% for the second.

Compared with `CCCCOc1ccc(CCN)cc1Cl.Cl`, `CCCCCc1ccc(OCCC[n+]2ccccc2)c(CCCCC)c1.[Cl-]` is lower in “hERG current change (%, negative = inhibition) at 10uM” value: -13.7% for the first, -75.7% for the second.

Compared with `CC(=O)Nc1ccc(OCCC[n+]2ccccc2)cc1.[Cl-]`, `CCCCCc1ccc(OCCCC[n+]2ccccc2)c(CCCCC)c1.[Cl-]` is lower in “hERG current change (%, negative = inhibition) at 10uM” value: 40.4% for the first, -66.4% for the second.

Compared with `CCCCCCC[n+]1ccc(-c2cc[n+](CCCCCCC)cc2)cc1.[I-]`, `CCCCCc1ccc(OCCCC[n+]2ccc(C)cc2)c(CCCCC)c1.[Cl-]` is lower in “hERG current change (%, negative = inhibition) at 10uM” value: 9.12% for the first, -77% for the second.

First: OCC1OC(n2cnc3ccccc32)CC1O (stereo not shown)
Second: CC1CC(C)CN(C(=O)c2cc(-c3ccncc3)nc3ccccc23)C1 (stereo not shown)
The “hERG current change (%, negative = inhibition) at 10uM” value of the first is higher: 10.8% for the first, -35.5% for the second.

First: CCNC(=O)OCC12CC3CC(CC(C3)C1)C2
Second: Cl.c1cc(CNC23CC4CC(CC(C4)C2)C3)ccn1
The “hERG current change (%, negative = inhibition) at 10uM” value of the first is higher: -5.85% for the first, -20.2% for the second.

First: Cc1ccc(C(=O)N/N=C\c2ccc(-c3ccc(Cl)c(Cl)c3)o2)cn1
Second: Cc1ccc(-c2cc(C(=O)Nc3ccccc3C)c3ccccc3n2)o1
The “hERG current change (%, negative = inhibition) at 10uM” value of the first is lower: -44.9% for the first, 9.38% for the second.

Going from `CCOC(=O)N1CCN(C(=O)C2CCC(=O)N(Cc3cccc(C(F)(F)F)c3)C2)CC1` (stereo not shown) to `CCOC(=O)N1CCN(C(=O)c2cc(-c3ccncc3)nc3ccccc23)CC1`, the “hERG current change (%, negative = inhibition) at 10uM” value falls from -11.1% to -48.4%.

Going from `CC(C)n1c(O)c(N=NC(=O)C2COc3ccccc3O2)c2ccccc21` (stereo not shown) to `Cc1cc(C)c(S(=O)(=O)N2CCN(C(=O)C3COc4ccccc4O3)CC2)c(C)c1` (stereo not shown), the “hERG current change (%, negative = inhibition) at 10uM” value falls from 12.4% to -17%.

Compared with `Nn1c(COc2ccccc2F)nnc1SCC(=O)NC1CCS(=O)(=O)C1` (stereo not shown), `O=C(CN1CCN(Cc2ccc(F)cc2Cl)CC1)NCc1ccccc1` is lower in “hERG current change (%, negative = inhibition) at 10uM” value: -7.72% for the first, -23.2% for the second.

Compared with `CCc1nc(CN2CCN(c3ccc(C(F)(F)F)cn3)CC2)c(C)[nH]1`, `CCc1nc(CN2CCN(c3cc(C(F)(F)F)ccn3)CC2)c(C)[nH]1` is higher in “hERG current change (%, negative = inhibition) at 10uM” value: -55.6% for the first, -45.2% for the second.

First: CS(=O)(=O)Nc1ccc(N2CCN(c3ccc(C(F)(F)F)cn3)CC2)nc1
Second: CN(NS(=O)(=O)c1ccc(Br)cc1)c1nc(C(F)(F)F)nc2ccccc12
The “hERG current change (%, negative = inhibition) at 10uM” value of the first is lower: -4.03% for the first, 12.2% for the second.

Going from `OCCCNc1nc(-c2ccc(Cl)cc2)nnc1-c1ccc(Br)cc1` to `OCCCNc1nc(-c2ccc(Br)cc2)nnc1-c1ccc(Cl)cc1`, the “hERG current change (%, negative = inhibition) at 10uM” value rises from -61.5% to -52.3%.

Compared with `Nc1nc(-c2ccc(Cl)cc2)nnc1-c1ccc(Br)cc1`, `Clc1ccc(-c2nnc(-c3ccc(Br)cc3)c(N3CCSCC3)n2)cc1` is lower in “hERG current change (%, negative = inhibition) at 10uM” value: 41% for the first, -11.9% for the second.

First: OCCCNc1nc(-c2ccc(Cl)cc2)nnc1-c1ccccc1
Second: O=[N+]([O-])c1ccc(-c2nnc(-c3ccccc3)c(NCCCO)n2)cc1
The “hERG current change (%, negative = inhibition) at 10uM” value of the first is higher: -40% for the first, -67.3% for the second.

First: O=[N+]([O-])c1ccc2nc(NCCCO)nc(-c3ccccc3)c2c1
Second: OCCCNc1nnc(-c2ccccc2)c2ccccc12
The “hERG current change (%, negative = inhibition) at 10uM” value of the first is lower: -22.7% for the first, 2.95% for the second.

Compared with `CC(C)(C)c1ccc(C(CC(=O)O)NC(=O)C23CC4CC(CC(C4)C2)C3)cc1` (stereo not shown), `CC12CC3CC(C)(C1)CC(C(=O)NCc1ccncc1)(C3)C2` is lower in “hERG current change (%, negative = inhibition) at 10uM” value: 17.7% for the first, 9.2% for the second.

First: O=C(Nc1ccc2c(c1)OCO2)C1Cc2ccccc2CN1S(=O)(=O)c1cccs1 (stereo not shown)
Second: O=C(c1cc(-c2cccnc2)nc2ccccc12)N1CCN(S(=O)(=O)c2cccs2)CC1
The “hERG current change (%, negative = inhibition) at 10uM” value of the first is higher: 4.05% for the first, -64.3% for the second.

First: COc1ccccc1NC(=O)c1ccc(Br)c(S(=O)(=O)N2CCCC2)c1
Second: CCCn1c(CCC(=O)O)nc2cc(S(=O)(=O)N3CCCC3)ccc21
The “hERG current change (%, negative = inhibition) at 10uM” value of the first is lower: -2.36% for the first, 12.1% for the second.

Compared with `CCC(C)C(NC(=O)c1ccccc1NC(=O)c1ccc(OC)cc1)C(=O)NCCCn1ccnc1` (stereo not shown), `COc1ccc(NC(=O)c2cc(-c3ccc(C)o3)nc3ccccc23)c(OC)c1` is higher in “hERG current change (%, negative = inhibition) at 10uM” value: -1.96% for the first, 14.9% for the second.

First: COCCOC(=O)c1c(C)oc2ccc(O)c(CN3CCC(C)CC3)c12
Second: CCOc1ccc(CCNC(=O)COC(=O)c2ccc(C)c([N+](=O)[O-])c2)cc1OCC
The “hERG current change (%, negative = inhibition) at 10uM” value of the first is lower: -29.8% for the first, -7.57% for the second.

Going from `CC12CC3CC(C)(C1)CC(NCc1ccncc1)(C3)C2.Cl` to `CCOC(=O)C1CCN(C(=O)c2cc(-c3ccncc3)nc3ccccc23)CC1`, the “hERG current change (%, negative = inhibition) at 10uM” value falls from -58.7% to -67.2%.

Going from `O=C(c1ccc([N+](=O)[O-])o1)N(Cc1nnc(-c2ccccc2Cl)o1)C1CC1` to `N#CCSc1nnc(-c2ccccc2O)n1CCc1ccccc1`, the “hERG current change (%, negative = inhibition) at 10uM” value rises from -20.9% to -10.7%.

First: O=C(CN(Cc1ccc2c(c1)OCO2)C(=O)CNC(=O)c1ccco1)NC1CCCCC1
Second: CCCCNC(=S)NNC(=O)c1ccc2c(c1)OCO2
The “hERG current change (%, negative = inhibition) at 10uM” value of the first is lower: -7.83% for the first, 5.46% for the second.

First: Cc1ccc(-c2cc(C(=O)N3CCN(c4ccccc4O)CC3)c3ccccc3n2)cc1
Second: O=C(c1cc(-c2ccncc2)nc2ccccc12)N1CCN(c2ccccc2O)CC1
The “hERG current change (%, negative = inhibition) at 10uM” value of the first is higher: -1.9% for the first, -64.3% for the second.

Compared with `CCOC(=O)C1CCCN(C(=O)c2cc(-c3ccncc3)nc3ccccc23)C1` (stereo not shown), `Cc1ccccc1CN1CCN(C(=O)c2cc(-c3ccncc3)nc3ccccc23)CC1` is lower in “hERG current change (%, negative = inhibition) at 10uM” value: -32.4% for the first, -76.7% for the second.

First: O=C(c1cc(-c2cccnc2)nc2ccc(Cl)cc12)N1CCN(S(=O)(=O)c2cccs2)CC1
Second: O=C(c1cc(-c2cccs2)nc2ccccc12)N1CCN(S(=O)(=O)c2ccccc2)CC1
The “hERG current change (%, negative = inhibition) at 10uM” value of the first is higher: -4.28% for the first, -5.65% for the second.

Compared with `Cc1ccc(-c2cc(C(=O)N3CCN(c4ccc(F)cc4)CC3)c3ccccc3n2)o1`, `Cc1ccc(-c2cc(C(=O)N3CCN(c4ccccc4O)CC3)c3ccccc3n2)o1` is lower in “hERG current change (%, negative = inhibition) at 10uM” value: -35.7% for the first, -70.9% for the second.

First: O=C(c1cc(-c2ccccc2)nc2ccccc12)N1CCN(c2ccccc2O)CC1
Second: O=C(c1cc(-c2ccccc2)nc2ccccc12)N1CCN(c2ccccn2)CC1
The “hERG current change (%, negative = inhibition) at 10uM” value of the first is higher: -10.9% for the first, -27.6% for the second.

Going from `CC(=O)N1CCN(C(=O)c2cc(-c3ccc(C)o3)nc3ccccc23)CC1` to `COc1ccc(-c2cc(C(=O)N3CCN(c4ccccn4)CC3)c3ccccc3n2)cc1`, the “hERG current change (%, negative = inhibition) at 10uM” value rises from -10.1% to -5.51%.

First: COc1cc2cc(CCCOC(=O)c3cccc(Br)c3)oc(=O)c2cc1OC
Second: COc1cccc(CN2CCN(C(=O)c3cc(-c4cccnc4)nc4ccc(C)cc34)CC2)c1
The “hERG current change (%, negative = inhibition) at 10uM” value of the first is higher: -2.2% for the first, -12.7% for the second.

First: CO/N=C/NC(=O)NOCc1ccc(Cl)cc1Cl
Second: Cc1cc(C(=O)NNC(=O)c2cccc([N+](=O)[O-])c2)n[nH]1
The “hERG current change (%, negative = inhibition) at 10uM” value of the first is lower: -11.5% for the first, 18.9% for the second.

Compared with `C[C@H](NC(=O)c1nc[nH]c1C(=O)N(C)Cc1ccccc1)C(=O)OC(C)(C)C`, `COc1cccc(CN2CCN(C(=O)c3cc(-c4ccccn4)nc4ccc(Cl)cc34)CC2)c1` is higher in “hERG current change (%, negative = inhibition) at 10uM” value: 5.67% for the first, 17.1% for the second.

First: CC(=O)c1cc(C#N)c(Oc2ccc(F)cc2)nc1C
Second: COc1cccc(CN2CCN(C(=O)c3cc(-c4ccncc4)nc4ccc(C)cc34)CC2)c1
The “hERG current change (%, negative = inhibition) at 10uM” value of the first is higher: 13.7% for the first, -71% for the second.

In the case of `O=C(c1cc(-c2ccncc2)nc2ccccc12)N1CCN(c2ccccn2)CC1`, the “hERG current change (%, negative = inhibition) at 10uM” value is reported as -63.5%.

— publication PMC4336329 (PLoS ONE, 2015)
